Hits are enriched below; roughly 4.8% of the tested compounds scored in any of these assays.
PfHsp90 yeast 2 – inhibits growth of yeast expressing Plasmodium falciparum Hsp90; actives 0.32% (n = 310,000); AID 504621; inhibition, % at 9.4 µM; S. cerevisiae expressing PfHsp90, BacTiter-Glo ATP, 48 h; yeast lacking PDR1 and PDR3 efflux regulators;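 active means every replicate shows inhibition above about 80%, whatever the replicate mean, limit read from the data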;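 further: 0% = DMSO neutral controls and 100% = 20 µM radicicol positive controls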
TIM10 inh – inhibits growth of TIM10 yeast strain; S. cerevisiae TIM10 strain growth, BacTiter-Glo luminescence, 24 h; inhibition, % at 10 µM; actives 1.4% (n = 330,000); AID 463195;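 active means inhibition of 40% or more at the single tested concentration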;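 further: wild-type TIM10 isogenic control strain grown at permissive 25 °C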
NALP1 yeast inh – blocks the NALP1 inflammasome reconstituted in yeast. S. cerevisiae NALP1/ASC/caspase-1 growth, X-gal OD620, 72 h. inhibition, % at 10 µM. actives 0.61% (n = 280,000). AID 2071; in the data active means inhibition mostly above about 24%, no sharp cut-off; inactive means mostly below about 32%
tim23-1 inh – inhibits growth of tim23-1 mutant yeast; S. cerevisiae tim23-1 growth, BacTiter-Glo luminescence, 24 h; actives 1.3% (n = 330,000); inhibition, % at 20 µM;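 active means growth inhibition of the mutant yeast at or above 50%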;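 further: temperature-sensitive mutant grown at 25 °C; plate controls were DMSO-treated mutant yeast for no effect and medium wells lacking yeast for full effect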
SKKanGAS inh – SKKanGAS growth inhibition. S. pyogenes SKKanGAS, kanamycin growth, BacTiter-Glo, 6 h. actives 1.3% (n = 300,000). AID 1662. inhibition, % at 7.5 µM;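 active means mean replicate score, as percent of positive control median, at least 50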;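 further: strain carries kanamycin resistance gene driven by streptokinase promoter and grows in 40 µg/ml kanamycin; loss of luminescence reflects streptokinase promoter inhibition or plain growth inhibition; 0% = median of DMSO wells and 100% = positive control at its reference dose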
tim10-1 inh – inhibits growth of tim10-1 mutant yeast. actives 2.2% (n = 330,000). S. cerevisiae tim10-1 ts strain growth, BacTiter-Glo, 24 h. inhibition, % at 20 µM;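 active means inhibition of at least 40%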;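 further: mutant grown at 25 °C; 0% = DMSO wells with yeast and 100% = wells holding no yeast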
TIM10 conf – TIM10 yeast growth inhibition, confirmed; shares compounds with TIM10 inh; S. cerevisiae tim10 strain growth, BacTiter-Glo luminescence, 24 h; inhibition, % at 10 µM; actives 63% (n = 4,600); AID 463215;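 active means inhibition of yeast growth at or above a set limit in either of two replicates at 10 µM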;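 further: this counterscreen used the strain with wild-type TIM10; 0% = yeast with DMSO and 100% = medium wells lacking yeast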
The depositor's hits bear a star; · = no result shown.

SMILES | PfHsp90 yeast 2 | TIM10 inh | NALP1 yeast inh | tim23-1 inh | SKKanGAS inh | tim10-1 inh | TIM10 conf
COc1ccc(C(=O)NC(=S)Nc2ccc(CN3CCOCC3)cc2)cc1OC | · | 15 | · | 18 | 13 | 10 | ·
CCN(C[C@H]1N[C@@](C)(C(=O)OC)[C@H]2C(=O)N(Cc3ccccc3)C(=O)[C@@H]12)S(=O)(=O)c1ccc(C(C)(C)C)cc1 | 10 | 90* | · | 18 | · | 21 | 11
COc1ccccc1NC(=S)N(Cc1ccc(C)cc1)Cc1cccnc1 | 14 | 47* | 1 | 29 | 12 | 38 | 15
COc1ccc(-c2cn[nH]c2-c2ccc(OCc3ccc(F)cc3)cc2O)cc1OC | 8 | 40* | -4 | 22 | 31 | 31 | 34*
Cc1ccc(C(=O)N2CC3(C(C)C)CN(C(=O)c4ccc(C)cc4)CC(C(C)C)(C2)C3=O)cc1 | -9 | 44* | 0 | 20 | 3 | 38 | 5
CC(C)CC(=O)Nc1cccc(NC(=O)c2ccccc2Cl)c1 | -17 | -3 | 31 | 25 | -2 | 5 | ·
S=C(Nc1ccccc1Oc1ccccc1)NC1CCCC1 | 13 | 41* | 0 | 37 | 15 | 24 | 20
COc1ccc(N2CCN(C(=O)CSc3ncnc4scc(-c5ccc(C)cc5)c34)CC2)cc1 | · | 43* | · | 23 | 30 | 20 | 10
CCN(CC(=O)NC1CCCCC1)S(=O)(=O)c1ccc(Cl)cc1 | 8 | 1 | 26 | -5 | 1 | 1 | ·
O=C(CC1S/C(=N/N=C2CCCCCC2)NC1=O)Nc1ccccc1F (stereo unspecified) | 13 | 6 | -2 | 24 | -4 | 17 | ·
Cc1c(Cl)cccc1NC(=S)NCCC(c1ccccc1)c1ccccc1 | -5 | 50* | 16 | 4 | 79* | 37 | 20
COc1ccc(CN2CCN(c3ncnc4scc(-c5ccc(F)cc5)c34)CC2)cc1 | -4 | 42* | 6 | 48 | -6 | 35 | 45*
Cc1cc(C(=O)Nc2cc(S(C)(=O)=O)ccc2Cl)no1 | -7 | -12 | · | 7 | -3 | -4 | ·
O=C(Nc1ccccn1)c1ccc(Cl)s1 | 22 | 7 | 12 | 8 | -3 | -18 | ·
Cc1ccc(C(=O)NCC2CCCO2)cc1[N+](=O)[O-] (stereo unspecified) | 14 | 14 | 17 | -4 | 2 | 6 | ·
Cc1ccccc1C(=NCCCN(C)C)c1ccccc1C | -6 | -15 | 26 | -20 | 1 | 5 | ·
CCN(CC)S(=O)(=O)c1ccc(/C=C/C(=O)Nc2cccc(F)c2)cc1 | -4 | 59* | 27 | 28 | 5 | 39 | -13
O=C(Nc1ccc2c(c1)nc1n2CCOC1)c1ccco1 | -8 | 47* | 6 | 31 | -3 | 14 | 15
Cn1cc(/C=C2\SC(=O)N(c3ccc(O)cc3)C2=O)c2ccccc21 | -5 | 44* | · | 33 | 27 | 29 | 38*
COc1cc2c(cc1NC(=O)CN(C)Cc1nc3ccccc3c(=O)[nH]1)oc1ccccc12 | · | 42* | 22 | 27 | 20 | 27 | -25
O=P(O)(CCc1ccccn1)CN1CCCCC1 | 0 | 9 | 6 | 2 | -5 | -6 | ·
COC(=O)c1c(NC(=O)c2nc3ccccc3s2)sc2c1CC(C)(C)NC2(C)C | 15 | 55* | 12 | 40 | 12 | 30 | 36*
CCN(CCNC(=O)C1CCCN(c2ncnc3c2nc2n3CCCCC2)C1)Cc1ccccc1 (stereo unspecified) | 2 | 71* | 24 | 1 | 5 | 2 | 1
CCOC(=O)C1(Cc2ccc(Cl)cc2)CCN(Cc2nccn2CC)CC1 | 8 | 15 | 3 | -11 | 26 | 28 | ·
Cc1cc(NCCCN2CCOCC2)n2ncc(-c3ccc(Cl)cc3)c2n1 | · | -26 | 8 | 38 | 18 | 1 | ·
SMILES | PfHsp90 yeast 2 | TIM10 inh | NALP1 yeast inh | tim23-1 inh | SKKanGAS inh | tim10-1 inh | TIM10 conf
N#Cc1cc(C#N)c(N2CCN(c3cccc(Cl)n3)CC2)nc1N | -5 | 41* | -3 | 38 | 7 | 12 | 18
Cc1c(Cc2ccccc2)sc(NC(=O)c2ccco2)c1C(N)=O | -49 | 51* | 4 | 49 | 0 | 14 | 51*
COc1cc(SC)ccc1C(=O)Nc1ncc(Cl)cc1Cl | -4 | 48* | -8 | 9 | -13 | 17 | -8
Cc1nc(-c2ccccc2)cc(=O)[nH]1 | · | 7 | 22 | 0 | -1 | 8 | ·
Cn1c(N)c(C(=O)COC(=O)CCc2ccccc2)c(=O)n(C)c1=O | 19 | 15 | -5 | 15 | -4 | 15 | ·
CCN1CCN(S(=O)(=O)c2ccc(-c3cc(C)no3)s2)CC1 | -5 | -4 | 4 | 6 | 1 | 12 | ·
Oc1c(Cl)cccc1C=Nc1cc(C(F)(F)F)ccc1N1CCCC1 | 0 | 22 | 20 | 33 | 5 | 22 | ·
O=c1nc2ccccn2c2ccc(S(=O)(=O)N3CCCCC3)cc12 | -5 | 4 | 5 | -2 | 0 | -15 | ·
COc1ccccc1/C=C/C(=O)NC(=S)NCC1CCCO1 (stereo unspecified) | -5 | 42* | -3 | 21 | -11 | 34 | 35*
O=C(/C=C/c1ccccc1)Nc1scc(-c2ccccc2)c1C(=O)O | 25 | · | 9 | · | 15 | · | ·
N#Cc1nc(-c2ccc(OCc3ccccc3)cc2)oc1NCCCn1ccnc1 | -10 | 16 | 13 | 16 | 44 | 15 | ·
O=C(Nc1nccs1)OCc1ccccc1 | · | 5 | · | 21 | 0 | 29 | ·
Cc1ccc(F)c(NC(=S)Nc2cccc3ccccc23)c1 | -1 | 25 | 11 | 28 | 16 | 29 | ·
CCOc1cc(/C=N/NC(=O)COc2ccccc2C)ccc1OC(=O)c1cccs1 | -20 | 41* | 23 | 32 | 9 | 23 | 26
Cc1c(C)c(C)c2[nH]c(-c3ccc4c(c3)OCO4)nc2c1C | 19 | 82* | 9 | 46 | -3 | 26 | 87*
COc1ccccc1CC(=O)NCCc1ccccc1 | 5 | -1 | 11 | 9 | -2 | 4 | ·
Cc1cc(C)c(S(=O)(=O)N2CCN(c3ccc([N+](=O)[O-])c(NCc4ccco4)c3)CC2)c(C)c1 | -31 | -6 | 3 | -3 | -5 | 13 | ·
COc1ccc(/C=N/NC(=S)NCC2CCCO2)cc1 (stereo unspecified) | 6 | 44* | · | 33 | -2 | 31 | 20
CC(C)c1nc2n[nH]c(N)c2c2c1CCC2 | 0 | 14 | 1 | -10 | 2 | 14 | ·
CCCN(Cc1ccccc1)C(=S)Nc1ccc(OC(F)F)cc1 | -3 | 24 | 9 | 33 | -12 | 25 | ·
COc1cccc(/C=N/NC(=O)c2cnccn2)c1O | -20 | 95* | -24 | 34 | 5 | 0 | 12
Cc1ccc(C(=O)C(C(=O)/C=C/c2ccccc2)=C2SCCCS2)cc1 | 19 | 52* | 5 | 32 | -2 | 37 | -16
O=C(OCCCN=C1NS(=O)(=O)c2ccccc21)c1ccc([N+](=O)[O-])cc1 | 17 | 1 | -1 | -7 | 3 | -5 | ·
Cc1occc(=O)c1OCc1ccccc1 | 4 | 94* | 28 | -6 | -16 | -11 | 0
